# Records with an inconclusive call do not appear. Values without a mark were called inactive. Calls follow the shape of the dose curve; as a rule, active = well fitted inhibition curve with a large enough effect; inconclusive = small, poorly fitted or top-dose-only effect, or effect the other way; inactive = flat fitted curve, though single readings scatter.
# Molecular target: ATP-dependent 6-phosphofructokinase (Trypanosoma brucei brucei) (UniProt O15648)
# Test: qHTS Assay to Find Inhibitors of T. brucei phosphofructokinase: hit validation (AID 492961);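 also: luminescence reports ADP formed as PFK phosphorylates fructose-6-phosphate with ATP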
# Conditions: T. brucei PFK, ADP-Glo luminescence; series mostly up to 51.4 µM; activity change, negative = inhibition: at the top concentration
# Procedure, shortened: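 Compounds titrated; %activity normalized to 0x and 1x enzyme controls, curve-fitted. Readout: ADP-Glo luminescence after 45 min room-temperature reaction of 1.25 nM PFK, 0.1 mM ATP, 0.5 mM F6P, pH 8.0.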
# % is scaled to controls: 0 for no effect and ±100 for the full control effect.
# ATP-dependent 6-phosphofructokinase (Trypanosoma brucei brucei), sequence (O15648 whole entry, looked up): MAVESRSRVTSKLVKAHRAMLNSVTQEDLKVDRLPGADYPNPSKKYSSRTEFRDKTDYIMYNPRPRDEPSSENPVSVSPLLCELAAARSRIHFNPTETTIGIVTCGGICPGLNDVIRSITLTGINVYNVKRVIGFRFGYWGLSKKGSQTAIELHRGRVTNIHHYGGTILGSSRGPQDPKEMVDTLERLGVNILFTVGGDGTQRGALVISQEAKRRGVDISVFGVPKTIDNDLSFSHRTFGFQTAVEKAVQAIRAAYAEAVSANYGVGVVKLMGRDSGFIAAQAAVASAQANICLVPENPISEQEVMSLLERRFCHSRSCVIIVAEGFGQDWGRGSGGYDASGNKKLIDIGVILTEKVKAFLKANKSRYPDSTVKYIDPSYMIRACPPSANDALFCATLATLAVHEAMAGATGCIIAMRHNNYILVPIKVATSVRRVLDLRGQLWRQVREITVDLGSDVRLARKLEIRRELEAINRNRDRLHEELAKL
row,Structure (SMILES),"activity change, negative = inhibition"
1,NCCNC(=O)c1ccc(Cl)cn1,0%
2,CCc1oc2ccccc2c1C(=O)c1cc(Br)c(O)c(Br)c1,5.1%
3,CCOCCn1c(N2CCCN(C)CC2)nc2ccccc21,7.26%
4,COc1cc(C(=O)N2CCCCCCC2)cc(OC)c1OC,-3.21%
5,OC[C@H]1O[C@@H]2O[C@H]3[C@H](O)[C@@H](O)[C@@H](O[C@H]4[C@H](O)[C@@H](O)[C@@H](O[C@H]5[C@H](O)[C@@H](O)[C@@H](O[C@H]6[C@H](O)[C@@H](O)[C@@H](O[C@H]7[C@H](O)[C@@H](O)[C@@H](O[C@H]8[C@H](O)[C@@H](O)[C@@H](O[C@H]1[C@H](O)[C@H]2O)O[C@@H]8CO)O[C@@H]7CO)O[C@@H]6CO)O[C@@H]5CO)O[C@@H]4CO)O[C@@H]3CO,14.8%
6,O=C(Nc1ccc([N+](=O)[O-])cc1)Nc1ccc([N+](=O)[O-])cc1,3.67%
7,COc1ccc(-c2cc(C(F)F)nn2-c2ccc(S(N)(=O)=O)cc2)cc1F,-1.48%
8,NS(=O)(=O)c1ccc(Cl)c(S(N)(=O)=O)c1,5.68%
9,CCC1Nc2cc(Cl)c(S(N)(=O)=O)cc2S(=O)(=O)N1 (configuration not stated),-8.55%
10,C#C[C@]1(O)CC[C@H]2[C@@H]3CCC4=Cc5oncc5C[C@]4(C)[C@H]3CC[C@@]21C,5.94%
11,C/C=C/c1ccc(O)c(OC)c1,-2.1%
12,Cc1ccccc1OCC(O)CO (configuration not stated),-8.98%
13,CC(C)(C)NC[C@H](O)COc1cccc2c1CCCC2=O,4.4% [at 24.3 µM]
14,CN1CCN(c2cc3c(cc2F)c(=O)c(C(=O)O)cn3-c2ccc(F)cc2)CC1,4.2%
15,CCOC(=O)C(C#N)=C(c1ccccc1)c1ccccc1,-6.41%
16,CC1CCc2c(N3CCC(O)CC3)c(F)cc3c(=O)c(C(=O)O)cn1c23 (configuration not stated),-2.63%
17,OCCOCCN1CCN(C2=Nc3ccccc3Sc3ccccc32)CC1,2.94%
18,COc1cc(N)c(Cl)cc1C(=O)NC1CCN(Cc2ccccc2)CC1,-0.149% [at 24.3 µM]
19,Cc1cc(CC(=O)O)c(C)n1-c1ccc(Cl)cc1,-6.24%

row,Structure (SMILES),"activity change, negative = inhibition"
1,NC(=S)N/N=C/c1cccnc1,4.16%
2,CN1CCC[C@@H]1CCO[C@](C)(c1ccccc1)c1ccc(Cl)cc1,4.52%
3,COc1ccc(CCN(C)CCCN2CCc3cc(OC)c(OC)cc3CC2=O)cc1OC,6.49%
4,CCCCN=C(N)N=C(N)N,-0.147%
5,CCOc1cc(OCC)c(C(=O)CCC(=O)O)cc1OCC,-3.35%
6,CCCCNC(=O)NS(=O)(=O)c1ccc(N)cc1,-5.86%
7,CNCCCCOc1ccccc1Cc1ccccc1,0.927%
8,NS(=O)(=O)c1cc(C(=O)O)cc(N2CCCC2)c1Oc1ccccc1,-2.38% [at 24.3 µM]
9,c1ccc(CC2=NCCN2)cc1,12.6% [at 24.3 µM]
10,O=C1C(=O)c2ccccc2C(O)=C1C1CCC(c2ccc(Cl)cc2)CC1 (configuration not stated),5.75% [at 24.3 µM]
11,Clc1cccc(C(c2ccc3nc[nH]c3c2)n2ccnc2)c1 (configuration not stated),4.08%
12,Cc1cc(C)cc(OCC2CNC(=O)O2)c1 (configuration not stated),9.48%
13,C=CCN1CCc2nc(N)sc2CC1,-13.7%
14,CC(=O)NCCCCCC(=O)O,-5.68%
15,CCCCc1cc2ccccc2c(OCCN(C)C)n1,13.1% [at 24.3 µM]
16,CC(=O)Nc1ccc(S(=O)(=O)Nc2ccc([N+](=O)[O-])cc2)cc1,-8.84%
17,CCCCCCCCCCCCCC[N+](C)(C)Cc1ccccc1,16.2%
18,Cc1cc(NS(=O)(=O)c2ccc(N)cc2)nc(C)n1,6.17%
